Screens: PubChem BioAssay, The Scripps Research Institute Molecular Screening Center
FBW7 act: FBW7 E3 ligase activators, primary screen, biochemical, AlphaScreen, human | F-box/WD repeat-containing protein 7 (Homo sapiens), Q969H0 | AlphaScreen FBW7–phospho-cyclin E peptide binding, activator screen | normalized activity (activation), % at 26.1 µM | 0.13% of 650,000 active; in the data active = normalized activity above about 1.9%;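 note: purified mutant Fbw7 with reduced substrate affinity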
GPR151 activ: activators of human GPR151, primary screen, cell-based, PathHunter beta-arrestin, luminescence; G-protein coupled receptor 151 (Homo sapiens), Q8TDV0; PathHunter beta-arrestin GPR151 cells; activation, % at 11.2 µM; 1% of 650,000 active; in the data active = activation above about 4.9%;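 note: 0% = median of compound wells and 100% = cells with positive control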
TEAD-YAP block: TEAD-YAP interaction inhibition, primary screen, TEAD-YAP interaction inhibitor project, luminescence, HEK-TIYL cells; TEAD-Gal4/YAP UAS-luciferase luminescence; inhibition, % at 9.12 µM; 1.4% of 640,000 active; AID 1259422, 2018; in the data active = inhibition above about 32%;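 note: 0% = median of test compound wells and 100% = reference inhibitor wells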
MITF primary: MITF inhibitors, primary screen, biochemical, AlphaScreen, human; inhibition, % at 2.6 µM; 0.91% of 650,000 active; Microphthalmia-associated transcription factor (Homo sapiens), O75030; AlphaScreen MITF homodimerization, bead proximity signal; in the data active = inhibition above about 50%;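 note: 0% = vehicle wells with protein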
GPR151 conf act: GPR151 activators, triplicate retest, confirmation, cell-based, PathHunter beta-arrestin, luminescence; shares compounds with GPR151 activ; GPR151 PathHunter beta-arrestin cells, 90 min; % of EA-reagent control over plate median; activation, % at 11.2 µM; 6,700 tested, under 10 active; AID 1508609, 2020;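 active = mean percent activation across replicates above the confirmation screen cutoff of 4.91%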
GPR119 ag: GPR119 activators in beta-arrestin cells, counter-screen for GPR151 activator project, cell-based, PathHunter beta-arrestin, luminescence, triplicate; activation, % at 11.2 µM; AID 1508611, 2020; 0.3% of 6,700 active; 90 min; 0 = compound-well median, 100 = enzyme-acceptor control; shares compounds with GPR151 activ;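 active = mean percent activation in the counterscreen above 29.09%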;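 note: counterscreen on off-target GPR119 to flag nonselective hits from the GPR151 activator screen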
Target sequence (Q8TDV5 whole entry, looked up): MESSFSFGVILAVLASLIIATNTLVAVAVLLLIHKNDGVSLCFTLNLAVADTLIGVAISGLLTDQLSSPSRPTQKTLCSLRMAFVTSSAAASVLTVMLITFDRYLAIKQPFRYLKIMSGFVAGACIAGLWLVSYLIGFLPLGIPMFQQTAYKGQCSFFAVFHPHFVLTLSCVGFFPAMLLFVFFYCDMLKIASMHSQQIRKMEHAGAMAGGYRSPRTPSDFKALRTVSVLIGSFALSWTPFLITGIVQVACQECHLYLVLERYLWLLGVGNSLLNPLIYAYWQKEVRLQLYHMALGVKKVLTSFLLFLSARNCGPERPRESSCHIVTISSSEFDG
Numbers without * were called inactive; · = not tested or not shown. Shown are actives, neighbours in structure and some others; about 3.5% of the full set was active somewhere.

SMILES	FBW7 act	GPR151 activ	TEAD-YAP block	MITF primary	GPR151 conf act	GPR119 ag
COc1ccc(CC(=O)Nc2ccc(C)c(C)c2)cc1OC	-0.1	1.2	7.7	1.9	·	·
O=C(/C=C\Nc1ccc2c(c1)OCO2)c1cccc2ccccc12	0.0	1.9	-48.9	0.9	·	·
O=C(c1n[nH]c(=O)c2ccccc12)N1CCCCCC1	0.1	5.6*	-0.3	17.1	-0.5	6.0
CC(Nc1cc(N2CCN(C(=O)c3ccc(Cl)cc3)CC2)ccc1[N+](=O)[O-])C12CC3CC(CC(C3)C1)C2 (stereo not drawn)	0.2	0.7	-3.0	18.1	·	·
O=C(CC1(c2ccccc2F)CC(=O)N(C2CCCC2)C1=O)N1CCc2ccccc2C1 (stereo not drawn)	0.4	-0.4	11.8	4.8	·	·
COCCn1c(SCC(=O)Nc2ccccc2C)nnc1-c1cccs1	0.6	-0.4	11.2	24.1	·	·
CC(=O)c1ccccc1OCCCN1CCOCC1	0.0	-0.8	6.4	31.2	·	·
COC(=O)[C@H](Cc1ccccc1)NC(=O)c1cc(COc2c(F)cccc2F)on1	0.0	5.6*	-31.2	12.6	0.6	-4.9
Cc1cc(NC(=O)c2cccs2)cc(C)c1OCC(=O)N1CCOCC1	0.0	5.2*	-15.8	-11.4	0.4	-2.4
CCc1ccc(C(=O)/C=C/Nc2ccc(O)cc2)cc1	-0.5	1.1	2.2	1.4	·	·
CCC(C)NCCOc1ccccc1[N+](=O)[O-] (stereo not drawn)	0.2	1.0	11.8	33.5	·	·
Cc1nc2ccccc2c(=O)n1-c1ccc(N2CCOCC2)c(C(F)(F)F)c1	-0.1	5.9*	8.9	-4.9	1.2	-3.6
CS(=O)(=O)N(CC(=O)NCc1ccccc1)c1cccc(Cl)c1	0.8	6.1*	6.2	15.7	-0.6	-3.7
O=C(Cc1ccc2c(c1)OCO2)NCC1CCC2(CCN(Cc3cccnc3)CC2)O1 (stereo not drawn)	-0.1	0.7	3.2	-0.1	·	·
CCOc1ccc(CCNC(=O)Cn2cnc3c2c(=O)n(C)c(=O)n3C)cc1OCC	0.1	-0.3	2.4	10.7	·	·
COCCOC(=O)c1c(N)sc(C(N)=O)c1C	0.0	8.5*	3.0	-4.4	-0.4	-2.7
Cc1nnc(N(CC2CCCO2)C(=O)c2ccno2)s1 (stereo not drawn)	0.1	2.4	10.1	8.1	·	·
Cc1nnc(NC(=O)CN2CCC(O)(c3ccc(F)cc3)CC2)s1	-0.1	6.8*	1.5	-2.3	-0.2	6.2
COc1ccc(CN2CCN(Cc3c(C)nc4sccn34)CC2CCO)c(C)c1C (stereo not drawn)	-0.1	3.6	-0.9	4.7	·	·
C=CCOc1ccccc1CN1CCc2nnc(CNC(=O)C3CCC(=O)N3)n2CC1 (stereo not drawn)	0.0	5.6*	-6.7	6.7	1.2	10.6
O=C(O)c1cc(C23CC4CC(CC(C4)C2)C3)ccc1O	-0.2	14.0*	5.8	-9.6	-0.4	-2.8
CS(=O)(=O)Nc1ccc(C(=O)NCCc2ccccc2)cc1	-0.1	5.7*	-34.8	8.1	0.8	5.5
Fc1ccc2c(c1)nc(NC1CCCCC1)c1nccn12	0.0	5.1*	2.5	-0.4	-0.6	-1.6
CCOc1cc(/C=C2\C(=O)NC(=O)N(c3ccc(Br)c(C)c3)C2=O)ccc1O	-0.1	5.0*	4.6	2.8	0.2	-5.6
CCN(CC)C(=O)C1CCCN(c2nc(Nc3ccc(NC(C)=O)cc3)nc(N(CC)CC)n2)C1 (stereo not drawn)	-0.1	-1.6	4.8	2.4	·	·
SMILES	FBW7 act	GPR151 activ	TEAD-YAP block	MITF primary	GPR151 conf act	GPR119 ag
COc1cccc(CN2C(=O)NC3(CCCCC3C)C2=O)c1 (stereo not drawn)	-0.1	2.8	6.0	-11.2	·	·
CC(C)N(CCNc1nc(N2CCC(N3CCOCC3)CC2)nc2c1ncn2C1CCCCC1)C(C)C	-0.1	14.3*	2.9	9.7	1.0	5.9
Cc1cccc2sc(N(Cc3ccccn3)C(=O)CCOc3ccccc3)nc12	0.3	5.8*	-13.8	-6.3	-0.2	2.6
Cc1cc(-c2ccc[nH]2)nc2ccccc12	0.1	0.8	-6.5	-5.2	·	·
Cc1cc(C)n(C(=O)/C=C/c2ccccc2)n1	0.3	0.7	1.0	-1.3	·	·
CC1=CC2=NC(=O)/C(=C\c3ccc(-c4cccc(Cl)c4)o3)C(=N)N2O1	0.1	5.9*	6.6	-1.1	0.3	10.9
O=C(O)/C=C/C(=O)N(Cc1ccccc1)Cc1ccccc1	-0.1	5.3*	3.5	-5.3	0.6	8.4
Cc1cc(NCC(O)c2cccc(O)c2)n2nc(-c3ccc(F)cc3)cc2n1 (stereo not drawn)	-0.1	0.1	-8.4	-1.3	·	·
CCN(CC)CCCNC(=O)c1[nH]c(C)c(C(C)=O)c1C	-0.1	0.2	0.4	3.1	·	·
CC(=O)N1CCc2c(sc(NC(=O)C(C)(C)C)c2C(N)=O)C1	0.2	6.4*	0.2	2.1	-0.2	-3.7
Nc1nn2c(-c3ccccc3)ccnc2c1[N+](=O)[O-]	0.0	-0.1	8.2	2.6	·	·
O=C(Nc1ccccc1)c1cc(N2CCN(c3ccccn3)CC2)nc2ccccc12	0.3	5.1*	4.8	5.9	-0.2	-0.2
CCOc1cc(C=C(C(=O)OC)C(=O)OC)ccc1OCc1ccc([N+](=O)[O-])cc1	0.0	5.2*	13.5	5.2	1.0	10.1
CCCCn1c(C)c(Cc2ccccc2)[nH]c1=O	-0.4	6.1*	8.8	-12.0	0.3	-0.3
CC(=O)c1cccc(NC(=O)CCS(=O)(=O)c2ccccc2)c1	0.0	0.4	-65.6	-4.8	·	·
COc1ccc(C(=O)N/N=C/c2cc([N+](=O)[O-])cc(OC)c2O)cc1	-0.8	0.1	20.5	46.0	·	·
Cc1sc2nc(Cc3ccccc3)n(C3CCN(CC(N)=O)CC3)c(=O)c2c1C	0.0	6.1*	-0.1	4.5	1.3	-8.0
